ChEMBL document CHEMBL4513216, “Probing the Open Global Health Chemical Diversity Library for Multistage-Active Starting Points for Next-Generation Antimalarials” (ACS Infect Dis, 2020)
Out of some 69,000 compounds screened, about 8,600 (12%) showed an effect of 50% or more. The list comes from a sample in which strong results are over-represented; it also holds similar structures and randomly drawn compounds.

The compounds below were run on Plasmodium berghei (assay: Screen against P. berghei liver stage (PbLuc), transformed with Luciferase, at 10uM). Conditions: tested at 10 uM.
Assay type: functional, HepG2
For `CC(C)n1[nH]c(=O)c2c1NC(=O)CC2C1CCCCC1` (stereo unspecified), the INHIBITION was -25.6%.
Work on `CCCC1CCCN(Cc2csc(-c3cnn(C)c3)n2)CC1` (stereo unspecified) yielded an INHIBITION of 55.9%.
`CN(C(=O)CNC(=O)CC(C)(C)C)C1CCN(c2ccccn2)CC1` showed an INHIBITION of -11.5%.
`O=C(NC[C@H]1OC[C@@H](NC2CCCCC2)[C@@H]1O)Nc1ccccc1` was tested, and the INHIBITION was 26%.
Compound `C=C1C(C)(C)[C@@H]2CC[C@]1(C(=O)N1CCC(Cn3cc(CO)nn3)CC1)C2` has an INHIBITION of 45.6%.
Compound `CCOc1ccc(C2SCC(=O)Nc3c2c(=O)[nH]n3C(C)C)cc1` (stereo unspecified) has an INHIBITION of 44.9%.
`O=C1O[C@@H]2CN(c3ccccn3)C[C@@H]2N1CCCc1ccc(F)cc1` was tested, and the INHIBITION was 86.7%.
Work on `O=C1[C@H]2CN(Cc3ccc(F)cc3)C[C@H]2CN1CCN1CCCC1` yielded an INHIBITION of 3.81%.
`Cc1nc(N2CCCC2)nc2c1CCN(Cc1ccsc1)CC2` was tested, and the INHIBITION was 4.1%.
In the case of `CCS(=O)(=O)N1CCN(C(=O)c2cnc3[nH]nc(C)c3c2)CC1`, the INHIBITION is reported as -35.2%.
Compound `Cc1noc([C@H]2CC[C@@H]3[C@@H](CCN3c3ncccn3)O2)n1` has an INHIBITION of 51.4%.
In the case of `Cc1ccc(C(=O)N2CCCC(CNS(C)(=O)=O)C2)o1` (stereo unspecified), the INHIBITION is reported as 26.4%.
`Cn1nc(CNC(=O)C2CC2)cc1C1CC1` gave an INHIBITION of -62.4%.
`Cn1ncc2c(N3CC[C@H](O)C3)nc(-c3ccncc3)nc21` was tested, and the INHIBITION was 19.8%.
For `COc1ccc(C)cc1Nc1nc2c(C)nn(C)c2c(=O)n1C`, the INHIBITION was -2.13%.
`NC(=O)c1nc(CC(=O)Nc2cccc(C(F)(F)F)c2)no1` gave an INHIBITION of -14.8%.
For `CC(C)Nc1cccc(CNC(=O)N2CCCC2)c1`, the INHIBITION was 24.2%.
Work on `COCCC1(CO)CCCN(C(=O)c2cccnc2OC)C1` (stereo unspecified) yielded an INHIBITION of 43.4%.
In the case of `CN(C)c1ccc2c(c1)CN(C(=O)c1c[nH]cn1)C2c1cnco1` (stereo unspecified), the INHIBITION is reported as 76.3%.
Work on `Nc1nc(Sc2cccs2)cc(N2CC[C@H](CO)[C@H](O)C2)n1` yielded an INHIBITION of -28%.
In the case of `CS(=O)(=O)NCCC(=O)Nc1ccccc1N1CCc2ccccc21`, the INHIBITION is reported as 40.5%.
Compound `O=C(c1cccnc1)N1C[C@H]2CN(Cc3cccc(F)c3)C(=O)[C@H]2C1` has an INHIBITION of -55.2%.
With `O=C(c1cc(C2CC2)nc2onc(-c3ccccc3)c12)N1CC[C@H](O)C1` the INHIBITION was 28.5%.
For `CC(C1CCN(Cc2cnc(-c3cccs3)nc2)CC1)N(C)C` (stereo unspecified), the INHIBITION was 18.8%.
Compound `O=C(CC[C@@H]1CCCN2CCCC[C@H]12)N1CCC(c2nnc[nH]2)CC1` has an INHIBITION of -9.8%.
Compound `CCC1CCCCN1Cc1nc2c(cnn2C)c(=O)[nH]1` (stereo unspecified) has an INHIBITION of 25.1%.
`Cc1ccsc1[C@@H]1CCN(C(=O)c2ccc(-c3cc[nH]n3)cc2)C[C@H]1O` gave an INHIBITION of 16.1%.
`COc1cccc(CN(C)C(=O)c2ccc(NC(C)=O)s2)c1OC` showed an INHIBITION of 61.1%.
`CCNc1ncc(C(=O)N[C@@H](C)[C@H](O)c2ccccc2)cn1` showed an INHIBITION of 71.2%.
`Cc1ccc(CNC2CCN(CCc3ccncc3)CC2)cc1C` was tested, and the INHIBITION was 15.1%.
`CCOCCC1(C(=O)N2CCCC(c3ncc[nH]3)C2)CCCC1` (stereo unspecified) was tested, and the INHIBITION was 72%.
In the case of `CN(C)C(=O)COCc1nn(C)c2c1CCN(Cc1ccco1)C2`, the INHIBITION is reported as 13.3%.
Compound `O=C(c1cccnc1)N1CCC2(CC1)CC(Oc1ccccc1)CO2` (stereo unspecified) has an INHIBITION of 34.4%.
`COCCNC(=O)C1(Cc2ccccc2-c2ccncc2)CCOCC1` showed an INHIBITION of 40%.
Work on `Cc1ccc(-c2nc3cc(S(=O)(=O)N4CCCC4)ccc3n2C)o1` yielded an INHIBITION of 14.1%.
Work on `CCN(CC1CN(Cc2c(C)noc2C)CCO1)c1cccnn1` (stereo unspecified) yielded an INHIBITION of 44.9%.
With `CN(C)c1cc(N(C)Cc2cc(C(C)(C)C)n[nH]2)ncn1` the INHIBITION was -82.7%.
With `CCOCC1CN(CCN(C)C)Cc2cnn(CC3CCCC3)c21` (stereo unspecified) the INHIBITION was 41.2%.
`CSCc1cc(F)ccc1CNC(=O)N1CCC[C@@H]1CO` gave an INHIBITION of 31.9%.
For `CSCC(=O)N(C)Cc1ccccc1`, the INHIBITION was 47.4%.
`Cc1cccc(CNC(=O)N(CCCO)C2CCc3ccccc32)n1` (stereo unspecified) gave an INHIBITION of -14.6%.
